Results: PMC7862700, “An all-to-all approach to the identification of sequence-specific readers for epigenetic DNA modifications on cytosine”

Legend:
Assay in all cases: DAPPL (digital affinity profiling via proximity ligation, sequencing); 10 mM Tris-HCl pH 7.5, 50 mM NaCl, 1 mM DTT, 4% glycerol, room temperature, 30 min; GST-TFs on glutathione beads, 16-mer random dsDNA library, 0.1% formaldehyde crosslink after washing; high values mean tight binding
Conditions in all cases: protein: recombinant; tags: N-terminal GST; dsDNA, one strand shown
[1] = target: T1, FLI1 (Homo sapiens, UniProt Q01543 1-452)
T1 sequence: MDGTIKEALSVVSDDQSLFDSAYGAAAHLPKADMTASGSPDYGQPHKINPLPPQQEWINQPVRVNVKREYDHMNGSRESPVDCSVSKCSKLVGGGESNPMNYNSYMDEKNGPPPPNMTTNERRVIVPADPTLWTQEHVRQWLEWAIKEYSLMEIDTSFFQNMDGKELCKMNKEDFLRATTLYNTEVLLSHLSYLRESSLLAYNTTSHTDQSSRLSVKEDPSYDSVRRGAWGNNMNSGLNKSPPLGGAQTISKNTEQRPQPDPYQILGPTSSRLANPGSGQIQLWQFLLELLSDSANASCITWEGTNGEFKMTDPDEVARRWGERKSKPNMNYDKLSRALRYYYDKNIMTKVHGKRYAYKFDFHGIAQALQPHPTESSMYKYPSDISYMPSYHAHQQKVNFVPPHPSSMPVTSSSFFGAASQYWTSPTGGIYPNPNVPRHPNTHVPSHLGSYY
Outline: (§1)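 Human transcription factors carrying a GST fusion were produced in yeast, bound to glutathione beads, tagged with DNA barcodes and pooled together with a tag-only sample. Each pool was held with 200 nmole of a random double-stranded 16-mer DNA library in Tris/NaCl/DTT/glycerol buffer for 30 min at room temperature, then washed, crosslinked in 0.1% formaldehyde, proximity-ligated with BsaI/T4 ligase (1 h, 37 °C), PCR-amplified and sequenced on an Illumina NextSeq500. Binding signal is the read frequency of each hexamer for a given factor divided by its frequency in the tag-only sample.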

[2] = target: T2, ELK1 (Homo sapiens, UniProt P19419 1-428)
T2 sequence: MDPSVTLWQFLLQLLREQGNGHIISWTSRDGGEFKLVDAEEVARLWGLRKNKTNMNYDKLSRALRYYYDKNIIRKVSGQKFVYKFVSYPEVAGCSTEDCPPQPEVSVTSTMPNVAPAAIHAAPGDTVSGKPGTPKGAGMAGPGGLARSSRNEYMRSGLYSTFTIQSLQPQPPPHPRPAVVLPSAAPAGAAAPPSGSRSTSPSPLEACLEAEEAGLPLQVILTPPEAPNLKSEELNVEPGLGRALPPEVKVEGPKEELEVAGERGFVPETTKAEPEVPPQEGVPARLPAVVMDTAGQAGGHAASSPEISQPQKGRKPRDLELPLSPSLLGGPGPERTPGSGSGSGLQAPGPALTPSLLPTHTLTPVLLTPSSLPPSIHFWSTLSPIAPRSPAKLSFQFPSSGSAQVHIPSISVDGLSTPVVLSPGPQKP
Outline: as §1

[3] = target: T3, GABPA (Homo sapiens, UniProt Q06546 1-454)
T3 sequence: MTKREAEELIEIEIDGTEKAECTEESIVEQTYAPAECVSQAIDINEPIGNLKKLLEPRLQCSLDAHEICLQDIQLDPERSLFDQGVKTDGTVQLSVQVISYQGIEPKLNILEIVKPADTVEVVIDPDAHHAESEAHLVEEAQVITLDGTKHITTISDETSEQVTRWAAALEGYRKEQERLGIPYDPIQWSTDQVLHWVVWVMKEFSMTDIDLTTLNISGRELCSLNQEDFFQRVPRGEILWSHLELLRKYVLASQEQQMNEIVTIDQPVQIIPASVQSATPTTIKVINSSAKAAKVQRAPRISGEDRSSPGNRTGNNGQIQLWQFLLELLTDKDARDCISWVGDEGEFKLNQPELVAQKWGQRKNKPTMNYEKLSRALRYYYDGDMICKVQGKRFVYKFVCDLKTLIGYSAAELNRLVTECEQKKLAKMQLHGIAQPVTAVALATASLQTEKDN
Outline: as §1

[4] = target: T4, ERG (Homo sapiens, UniProt P11308 1-479)
T4 sequence: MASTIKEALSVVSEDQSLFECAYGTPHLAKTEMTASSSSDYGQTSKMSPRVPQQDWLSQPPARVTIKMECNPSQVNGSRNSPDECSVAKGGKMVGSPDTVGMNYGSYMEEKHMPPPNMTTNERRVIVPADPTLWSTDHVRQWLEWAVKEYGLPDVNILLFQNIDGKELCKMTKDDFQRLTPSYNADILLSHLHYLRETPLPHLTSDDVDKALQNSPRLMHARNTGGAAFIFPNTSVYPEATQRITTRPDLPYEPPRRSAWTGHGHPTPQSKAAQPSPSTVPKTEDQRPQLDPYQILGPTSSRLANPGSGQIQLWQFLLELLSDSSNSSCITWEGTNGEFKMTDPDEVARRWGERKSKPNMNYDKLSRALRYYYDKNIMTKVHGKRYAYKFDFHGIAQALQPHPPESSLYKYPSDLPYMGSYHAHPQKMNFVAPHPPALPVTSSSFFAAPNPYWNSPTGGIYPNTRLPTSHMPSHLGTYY
Outline: as §1

[5] = target: ELF1 (Homo sapiens, UniProt P32519 1-619)
ELF1, sequence (P32519 whole entry): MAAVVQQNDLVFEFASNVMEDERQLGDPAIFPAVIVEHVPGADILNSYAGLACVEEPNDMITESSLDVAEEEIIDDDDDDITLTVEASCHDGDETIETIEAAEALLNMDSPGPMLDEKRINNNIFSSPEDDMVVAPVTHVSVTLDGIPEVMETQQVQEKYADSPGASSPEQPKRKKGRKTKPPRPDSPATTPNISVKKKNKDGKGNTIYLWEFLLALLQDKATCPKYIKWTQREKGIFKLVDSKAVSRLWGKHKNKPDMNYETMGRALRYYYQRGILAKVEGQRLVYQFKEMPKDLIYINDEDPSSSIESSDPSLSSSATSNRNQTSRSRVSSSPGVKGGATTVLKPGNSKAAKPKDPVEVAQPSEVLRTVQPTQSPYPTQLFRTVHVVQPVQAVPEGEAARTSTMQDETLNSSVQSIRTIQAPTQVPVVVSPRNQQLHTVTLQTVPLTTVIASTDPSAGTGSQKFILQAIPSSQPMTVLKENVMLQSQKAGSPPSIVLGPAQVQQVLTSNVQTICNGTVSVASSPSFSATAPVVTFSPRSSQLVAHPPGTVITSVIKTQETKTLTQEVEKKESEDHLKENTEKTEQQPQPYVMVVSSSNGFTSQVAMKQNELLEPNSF
Outline: as §1

[6] = target: T5, EHF (Homo sapiens, UniProt Q9NZC4 1-300)
T5 sequence: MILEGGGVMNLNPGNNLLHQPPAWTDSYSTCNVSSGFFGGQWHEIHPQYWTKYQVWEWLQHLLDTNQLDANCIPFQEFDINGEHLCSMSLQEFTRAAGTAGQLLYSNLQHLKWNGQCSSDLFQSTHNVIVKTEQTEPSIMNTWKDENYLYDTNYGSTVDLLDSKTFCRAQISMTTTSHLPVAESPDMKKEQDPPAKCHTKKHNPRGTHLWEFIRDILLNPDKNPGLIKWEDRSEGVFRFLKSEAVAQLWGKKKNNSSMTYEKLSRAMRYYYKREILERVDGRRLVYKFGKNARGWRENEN
Outline: as §1

[7] = target: SPI1 (Homo sapiens, UniProt P17947 1-270)
Outline: as §1

[8] = target: SPIB (Homo sapiens, UniProt Q01892 1-262)
SPIB, sequence (Q01892 whole entry): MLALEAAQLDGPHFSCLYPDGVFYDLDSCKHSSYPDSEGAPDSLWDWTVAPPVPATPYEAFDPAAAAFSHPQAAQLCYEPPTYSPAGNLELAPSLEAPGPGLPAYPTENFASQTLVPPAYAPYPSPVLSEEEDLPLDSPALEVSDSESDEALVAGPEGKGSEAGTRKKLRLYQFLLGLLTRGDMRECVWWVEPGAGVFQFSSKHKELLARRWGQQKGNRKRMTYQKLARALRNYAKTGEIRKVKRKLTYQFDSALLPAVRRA
Outline: as §1

[9] = target: T6, ELK3 (Homo sapiens, UniProt P41970 1-407)
T6 sequence: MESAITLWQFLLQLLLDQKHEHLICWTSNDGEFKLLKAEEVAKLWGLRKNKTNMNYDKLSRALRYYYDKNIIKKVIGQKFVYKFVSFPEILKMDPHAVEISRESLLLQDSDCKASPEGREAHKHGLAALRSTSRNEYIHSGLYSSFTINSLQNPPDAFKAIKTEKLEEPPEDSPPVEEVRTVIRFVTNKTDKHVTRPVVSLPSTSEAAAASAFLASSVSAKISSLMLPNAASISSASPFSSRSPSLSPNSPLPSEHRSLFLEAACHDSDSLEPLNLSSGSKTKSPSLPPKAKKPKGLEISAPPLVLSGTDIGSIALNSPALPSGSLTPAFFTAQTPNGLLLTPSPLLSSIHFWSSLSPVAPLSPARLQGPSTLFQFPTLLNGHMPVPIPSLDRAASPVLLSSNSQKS
Outline: as §1

[10] = target: T7, FEV (Homo sapiens, UniProt Q99581 1-238)
T7 sequence: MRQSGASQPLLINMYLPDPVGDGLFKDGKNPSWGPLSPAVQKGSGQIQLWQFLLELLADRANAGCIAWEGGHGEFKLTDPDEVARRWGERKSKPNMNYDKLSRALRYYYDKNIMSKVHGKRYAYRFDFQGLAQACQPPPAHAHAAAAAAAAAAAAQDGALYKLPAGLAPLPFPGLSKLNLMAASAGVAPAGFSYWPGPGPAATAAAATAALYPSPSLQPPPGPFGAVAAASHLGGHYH
Outline: as §1

[11] = target: ETV5 (Homo sapiens, UniProt P41161 1-510)
ETV5, sequence (P41161 whole entry): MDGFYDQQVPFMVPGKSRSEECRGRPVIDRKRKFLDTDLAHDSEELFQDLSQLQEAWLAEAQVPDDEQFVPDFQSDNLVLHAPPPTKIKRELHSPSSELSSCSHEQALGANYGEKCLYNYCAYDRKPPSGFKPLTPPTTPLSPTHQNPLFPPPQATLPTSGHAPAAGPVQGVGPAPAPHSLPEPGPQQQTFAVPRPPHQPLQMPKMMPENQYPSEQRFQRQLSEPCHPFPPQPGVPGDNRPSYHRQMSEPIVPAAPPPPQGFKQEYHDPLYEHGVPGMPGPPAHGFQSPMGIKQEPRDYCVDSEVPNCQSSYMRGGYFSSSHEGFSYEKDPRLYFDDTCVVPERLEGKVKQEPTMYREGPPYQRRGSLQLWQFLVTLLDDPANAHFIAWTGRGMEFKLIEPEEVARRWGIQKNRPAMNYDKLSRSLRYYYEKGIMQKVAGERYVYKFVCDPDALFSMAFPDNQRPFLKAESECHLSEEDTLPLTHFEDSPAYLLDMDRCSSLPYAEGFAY
Outline: as §1

[12] = target: T8, SPIC (Homo sapiens, UniProt Q8N5J4 1-248)
T8 sequence: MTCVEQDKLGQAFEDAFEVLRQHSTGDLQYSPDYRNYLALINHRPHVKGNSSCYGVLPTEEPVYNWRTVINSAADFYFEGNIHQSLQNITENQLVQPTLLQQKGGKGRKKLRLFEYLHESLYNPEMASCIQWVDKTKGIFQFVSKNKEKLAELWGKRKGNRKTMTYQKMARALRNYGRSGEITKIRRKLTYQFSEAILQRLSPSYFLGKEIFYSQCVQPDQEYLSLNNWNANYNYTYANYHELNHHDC
Outline: as §1

[13] = target: ELF4 (Homo sapiens, UniProt Q99607 1-663)
ELF4, sequence (Q99607 whole entry): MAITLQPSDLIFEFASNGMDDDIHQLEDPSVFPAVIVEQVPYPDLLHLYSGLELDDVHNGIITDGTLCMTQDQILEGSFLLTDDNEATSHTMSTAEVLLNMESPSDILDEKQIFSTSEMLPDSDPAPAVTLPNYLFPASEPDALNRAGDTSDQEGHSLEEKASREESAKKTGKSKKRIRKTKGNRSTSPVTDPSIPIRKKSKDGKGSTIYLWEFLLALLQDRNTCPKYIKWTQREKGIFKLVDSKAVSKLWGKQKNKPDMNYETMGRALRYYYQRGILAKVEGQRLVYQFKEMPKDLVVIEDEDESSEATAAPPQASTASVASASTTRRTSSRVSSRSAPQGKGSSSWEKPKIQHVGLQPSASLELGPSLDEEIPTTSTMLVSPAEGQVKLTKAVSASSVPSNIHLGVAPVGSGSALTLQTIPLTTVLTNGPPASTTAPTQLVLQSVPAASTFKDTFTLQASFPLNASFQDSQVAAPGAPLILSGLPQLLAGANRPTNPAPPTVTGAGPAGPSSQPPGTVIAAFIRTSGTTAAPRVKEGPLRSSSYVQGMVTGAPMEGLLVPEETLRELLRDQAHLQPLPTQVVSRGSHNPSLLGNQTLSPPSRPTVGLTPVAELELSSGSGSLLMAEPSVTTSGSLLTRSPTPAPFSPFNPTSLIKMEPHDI
Outline: as §1

[14] = target: T9, ELK4 (Homo sapiens, UniProt P28324-2 1-405)
T9 sequence: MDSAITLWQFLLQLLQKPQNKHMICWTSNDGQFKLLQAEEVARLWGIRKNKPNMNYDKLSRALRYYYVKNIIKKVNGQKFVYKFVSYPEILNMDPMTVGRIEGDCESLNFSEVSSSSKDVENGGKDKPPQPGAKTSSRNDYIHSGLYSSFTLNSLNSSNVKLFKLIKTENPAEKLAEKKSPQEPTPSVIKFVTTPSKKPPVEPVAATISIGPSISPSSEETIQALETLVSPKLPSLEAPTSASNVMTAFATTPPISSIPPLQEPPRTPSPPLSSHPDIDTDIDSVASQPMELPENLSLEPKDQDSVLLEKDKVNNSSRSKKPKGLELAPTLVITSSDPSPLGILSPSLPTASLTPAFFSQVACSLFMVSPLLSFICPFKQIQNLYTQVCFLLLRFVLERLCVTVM
Outline: as §1

[15] = target: T10, ETV2 (Homo sapiens, UniProt O00321 1-342)
T10 sequence: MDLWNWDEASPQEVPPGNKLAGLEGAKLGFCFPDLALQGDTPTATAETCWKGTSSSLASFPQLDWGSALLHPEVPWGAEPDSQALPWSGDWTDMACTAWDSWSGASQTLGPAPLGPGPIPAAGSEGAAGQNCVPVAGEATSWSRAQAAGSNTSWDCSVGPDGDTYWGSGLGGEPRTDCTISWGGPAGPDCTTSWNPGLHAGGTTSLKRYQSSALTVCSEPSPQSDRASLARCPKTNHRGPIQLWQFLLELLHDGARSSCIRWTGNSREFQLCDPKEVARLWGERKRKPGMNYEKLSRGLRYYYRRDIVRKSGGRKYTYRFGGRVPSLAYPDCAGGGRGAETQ
Outline: as §1

[16] = target: ETV1 (Homo sapiens, UniProt P50549 1-477)
ETV1, sequence (P50549 whole entry): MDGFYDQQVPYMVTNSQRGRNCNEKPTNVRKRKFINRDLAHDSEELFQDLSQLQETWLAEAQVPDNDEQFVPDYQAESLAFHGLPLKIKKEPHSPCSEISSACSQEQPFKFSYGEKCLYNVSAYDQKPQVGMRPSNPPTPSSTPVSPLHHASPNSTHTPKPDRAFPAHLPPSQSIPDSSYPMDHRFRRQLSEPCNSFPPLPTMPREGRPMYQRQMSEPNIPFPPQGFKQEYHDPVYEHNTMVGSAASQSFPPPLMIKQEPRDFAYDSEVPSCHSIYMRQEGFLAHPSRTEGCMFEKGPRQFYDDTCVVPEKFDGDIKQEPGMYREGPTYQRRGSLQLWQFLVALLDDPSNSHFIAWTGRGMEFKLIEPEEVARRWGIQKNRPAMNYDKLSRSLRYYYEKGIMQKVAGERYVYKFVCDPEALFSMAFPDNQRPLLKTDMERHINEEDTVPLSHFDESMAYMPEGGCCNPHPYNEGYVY
Outline: as §1

[17] = target: T11, ELF3 (Homo sapiens, UniProt P78545 1-371)
T11 sequence: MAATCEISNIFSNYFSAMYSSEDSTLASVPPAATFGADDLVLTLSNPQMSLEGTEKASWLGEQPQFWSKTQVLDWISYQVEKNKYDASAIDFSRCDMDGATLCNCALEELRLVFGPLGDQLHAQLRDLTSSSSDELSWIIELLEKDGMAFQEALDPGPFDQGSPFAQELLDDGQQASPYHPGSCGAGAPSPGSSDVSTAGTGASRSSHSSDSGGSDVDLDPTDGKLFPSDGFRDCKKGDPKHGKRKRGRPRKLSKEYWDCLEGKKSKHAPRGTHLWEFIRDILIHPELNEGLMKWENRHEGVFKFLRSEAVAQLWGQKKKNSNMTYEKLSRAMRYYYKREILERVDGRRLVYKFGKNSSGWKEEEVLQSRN
Outline: as §1

[18] = target: CRX (Homo sapiens, UniProt O43186 1-299)
CRX, sequence (O43186 whole entry): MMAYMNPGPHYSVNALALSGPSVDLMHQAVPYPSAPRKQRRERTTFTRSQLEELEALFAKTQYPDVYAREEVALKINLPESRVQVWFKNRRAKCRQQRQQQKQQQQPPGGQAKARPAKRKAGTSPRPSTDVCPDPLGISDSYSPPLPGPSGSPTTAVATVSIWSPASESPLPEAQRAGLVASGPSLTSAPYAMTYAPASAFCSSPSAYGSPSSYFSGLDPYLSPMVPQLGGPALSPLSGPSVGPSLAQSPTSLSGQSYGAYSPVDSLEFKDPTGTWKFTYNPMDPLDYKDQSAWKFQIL
Outline: as §1

| Sequence | binding signal [1] | binding signal [2] | binding signal [3] | binding signal [4] | binding signal [5] | binding signal [6] | binding signal [7] | binding signal [8] | binding signal [9] | binding signal [10] | binding signal [11] | binding signal [12] | binding signal [13] | binding signal [14] | binding signal [15] | binding signal [16] | binding signal [17] | binding signal [18] |
| --- | --- | --- | --- | --- | --- | --- | --- | --- | --- | --- | --- | --- | --- | --- | --- | --- | --- | --- |
| TGCTTG | 1.31 fold enrichment (6-mer frequency, TF over GST control) | 1.15 fold enrichment (6-mer frequency, TF over GST control) | 1.11 fold enrichment (6-mer frequency, TF over GST control) | 1.15 fold enrichment (6-mer frequency, TF over GST control) | 1.18 fold enrichment (6-mer frequency, TF over GST control) | 1.31 fold enrichment (6-mer frequency, TF over GST control) | 1.17 fold enrichment (6-mer frequency, TF over GST control) | 1.2 fold enrichment (6-mer frequency, TF over GST control) | 1.11 fold enrichment (6-mer frequency, TF over GST control) | 1.09 fold enrichment (6-mer frequency, TF over GST control) | 1.2 fold enrichment (6-mer frequency, TF over GST control) | 1.31 fold enrichment (6-mer frequency, TF over GST control) | 1.12 fold enrichment (6-mer frequency, TF over GST control) | 1.4 fold enrichment (6-mer frequency, TF over GST control) | 1.26 fold enrichment (6-mer frequency, TF over GST control) | 1.21 fold enrichment (6-mer frequency, TF over GST control) |  |  |
| TTGGGT | 1.02 fold enrichment (6-mer frequency, TF over GST control) | 1.13 fold enrichment (6-mer frequency, TF over GST control) | 1.22 fold enrichment (6-mer frequency, TF over GST control) |  | 1.09 fold enrichment (6-mer frequency, TF over GST control) | 1.04 fold enrichment (6-mer frequency, TF over GST control) | 1.02 fold enrichment (6-mer frequency, TF over GST control) | 1.05 fold enrichment (6-mer frequency, TF over GST control) | 1.16 fold enrichment (6-mer frequency, TF over GST control) | 1.07 fold enrichment (6-mer frequency, TF over GST control) | 1.04 fold enrichment (6-mer frequency, TF over GST control) | 1.07 fold enrichment (6-mer frequency, TF over GST control) | 1.08 fold enrichment (6-mer frequency, TF over GST control) | 1.09 fold enrichment (6-mer frequency, TF over GST control) |  | 1.06 fold enrichment (6-mer frequency, TF over GST control) | 1.14 fold enrichment (6-mer frequency, TF over GST control) | 1.07 fold enrichment (6-mer frequency, TF over GST control) |
